Holding throughout (test): universal protein binding microarray (PBM); transcription factors of Arabidopsis thaliana; high values mean tight binding
Holding throughout (conditions): protein: recombinant; tags: GST; chain copies: 2; dsDNA, one strand shown

Assay [1] deals with T1, GST-ANAC092(1-176) (Arabidopsis thaliana, UniProt Q9FKA0 1-176).
T1 sequence: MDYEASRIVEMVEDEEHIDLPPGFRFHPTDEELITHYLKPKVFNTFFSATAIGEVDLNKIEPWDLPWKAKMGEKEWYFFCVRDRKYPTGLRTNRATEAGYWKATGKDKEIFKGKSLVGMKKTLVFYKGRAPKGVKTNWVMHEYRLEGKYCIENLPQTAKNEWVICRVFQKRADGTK
A digest of the protocol:
(§1)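 Cells were induced to make GST-tagged NAC-domain, full-length or DNA-binding-domain proteins, and zinc acetate was added for zinc-finger proteins. These proteins were purified on glutathione–Sepharose 4B, quantified by A280 or anti-GST western blot, and applied in duplicate at 200 to 500 nM final to custom all-10-mer Agilent 4 × 180K arrays that primer extension had made double-stranded. Binding is given as the normalised enrichment score (E-score) for scored gapped and ungapped 8-mers.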

Assay [2] concerns the target T2, GST-ANAC019 NAC domain (Arabidopsis thaliana, UniProt Q9C932 14-162).
T2 sequence: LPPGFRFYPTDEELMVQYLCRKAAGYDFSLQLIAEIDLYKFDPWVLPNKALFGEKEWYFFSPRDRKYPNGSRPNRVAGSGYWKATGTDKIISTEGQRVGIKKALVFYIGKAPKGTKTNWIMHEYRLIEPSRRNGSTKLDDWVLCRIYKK
A digest of the protocol:
as §1

Assay [3] has as its target T3, GST-ANAC055(1-171) (Arabidopsis thaliana, UniProt Q9LDY8 1-171).
T3 sequence: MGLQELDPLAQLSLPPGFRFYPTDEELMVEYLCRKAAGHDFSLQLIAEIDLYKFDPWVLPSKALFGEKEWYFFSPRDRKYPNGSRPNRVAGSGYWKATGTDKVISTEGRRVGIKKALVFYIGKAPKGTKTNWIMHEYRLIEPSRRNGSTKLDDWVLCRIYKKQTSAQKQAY
A digest of the protocol:
as §1

Assay [4] deals with T4, GST-ATAF1 NAC domain (Arabidopsis thaliana, UniProt Q39013 7-158).
T4 sequence: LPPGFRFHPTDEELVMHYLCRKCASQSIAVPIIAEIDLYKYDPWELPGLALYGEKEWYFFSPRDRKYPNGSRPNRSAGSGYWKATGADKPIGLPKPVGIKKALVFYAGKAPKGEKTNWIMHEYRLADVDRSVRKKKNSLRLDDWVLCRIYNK
A digest of the protocol:
as §1

The target in assay [5] is T5, GST-ANAC092(1-285) full length (Arabidopsis thaliana, UniProt Q9FKA0 1-285).
T5 sequence: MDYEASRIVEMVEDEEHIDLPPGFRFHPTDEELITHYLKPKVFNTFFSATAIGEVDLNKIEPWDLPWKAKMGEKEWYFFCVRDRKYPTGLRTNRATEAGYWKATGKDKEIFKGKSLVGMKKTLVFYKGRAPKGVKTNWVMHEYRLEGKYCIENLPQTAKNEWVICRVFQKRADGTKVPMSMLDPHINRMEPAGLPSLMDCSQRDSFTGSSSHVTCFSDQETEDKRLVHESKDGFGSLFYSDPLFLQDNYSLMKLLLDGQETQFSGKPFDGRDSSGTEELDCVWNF
The essentials:
as §1

The target of assay [6] is T6, GST-NAP(1-166) (Arabidopsis thaliana, UniProt O49255 1-166).
T6 sequence: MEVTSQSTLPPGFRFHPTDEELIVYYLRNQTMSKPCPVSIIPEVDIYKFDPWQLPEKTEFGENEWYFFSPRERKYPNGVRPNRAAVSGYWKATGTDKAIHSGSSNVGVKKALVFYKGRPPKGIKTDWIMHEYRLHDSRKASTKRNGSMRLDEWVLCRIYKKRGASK
The essentials:
as §1

The target of assay [7] is T7, GST-NST2(1-184) (Arabidopsis thaliana, UniProt Q9M274 1-184).
T7 sequence: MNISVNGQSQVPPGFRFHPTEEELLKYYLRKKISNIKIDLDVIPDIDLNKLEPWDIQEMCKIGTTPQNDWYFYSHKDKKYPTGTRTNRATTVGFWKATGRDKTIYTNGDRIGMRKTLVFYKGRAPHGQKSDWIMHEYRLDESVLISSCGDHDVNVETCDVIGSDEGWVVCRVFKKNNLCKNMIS
A digest of the protocol: as §1

Assay [8] concerns the target T8, GST-NTL8 NAC domain (Arabidopsis thaliana, UniProt Q9XIN7 14-156).
T8 sequence: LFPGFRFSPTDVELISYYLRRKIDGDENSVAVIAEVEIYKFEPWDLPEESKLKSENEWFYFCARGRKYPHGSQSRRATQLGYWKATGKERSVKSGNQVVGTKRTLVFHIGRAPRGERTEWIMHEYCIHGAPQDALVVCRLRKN
The essentials:
as §1

Assay [9] concerns the target T9, GST-SND1(1-203) (Arabidopsis thaliana, UniProt Q9LPI7 1-203).
T9 sequence: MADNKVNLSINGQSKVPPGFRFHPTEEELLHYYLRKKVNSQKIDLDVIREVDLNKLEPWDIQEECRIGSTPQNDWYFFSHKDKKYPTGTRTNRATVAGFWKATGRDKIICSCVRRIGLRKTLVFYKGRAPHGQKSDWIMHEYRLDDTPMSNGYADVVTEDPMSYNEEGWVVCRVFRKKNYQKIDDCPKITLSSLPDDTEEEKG
The essentials:
as §1

The target in assay [10] is T10, GST-VND3 NAC domain (Arabidopsis thaliana, UniProt Q9FH59 12-162).
T10 sequence: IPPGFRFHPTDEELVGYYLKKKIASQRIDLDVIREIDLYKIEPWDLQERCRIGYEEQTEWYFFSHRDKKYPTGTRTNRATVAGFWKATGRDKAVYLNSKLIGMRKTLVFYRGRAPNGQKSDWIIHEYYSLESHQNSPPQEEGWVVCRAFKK
A digest of the protocol: as §1

Assay [11] concerns the target T11, GST-VND7 NAC domain (Arabidopsis thaliana, UniProt Q9C8W9 9-158).
T11 sequence: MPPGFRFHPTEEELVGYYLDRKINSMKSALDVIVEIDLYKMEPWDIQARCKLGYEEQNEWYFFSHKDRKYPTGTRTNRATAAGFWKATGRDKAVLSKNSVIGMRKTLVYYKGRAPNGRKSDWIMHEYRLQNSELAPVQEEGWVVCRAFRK
The essentials: as §1

As to AAATACGT, the binding signal in [1] was 0.196 E-score; in [2], 0.226 E-score; in [3], 0.244 E-score; in assay [4], 0.346 E-score; in assay [5], 0.35 E-score; in [6], 0.29 E-score. The binding signal in assay [7] turned out to be 0.209 E-score; in assay [8] it was 0.101 E-score; in assay [9] it was 0.21 E-score; in assay [10], 0.408 E-score; in [11], 0.263 E-score.
With ACGCAATG, the binding signal in [1] came to 0.452 E-score; in [2], 0.32 E-score; in assay [3], 0.21 E-score; in [4], 0.162 E-score; in assay [5] it was 0.456 E-score; in [6], 0.35 E-score. In addition, the binding signal in assay [7] stood at 0.359 E-score; in assay [8] it was 0.0941 E-score; in [9], 0.437 E-score; in [10], 0.314 E-score; in assay [11], 0.311 E-score.
On to CACGTTAC, for which the binding signal in assay [1] came to 0.467 E-score; in assay [2], 0.241 E-score; in assay [3] it was 0.293 E-score; in [4], 0.287 E-score; in [5], 0.476 E-score; in assay [6], 0.221 E-score. Further, the binding signal in assay [7] was found to be 0.328 E-score; in assay [8] it was 0.0995 E-score; in assay [9], 0.432 E-score; in [10] it was 0.319 E-score; in [11], 0.275 E-score.
For the sequence GCACGTAA, the binding signal in [1] came out at 0.461 E-score; in [2], 0.478 E-score; in [3], 0.433 E-score; in [4], 0.381 E-score; in [5] it was 0.467 E-score; in assay [6] it was 0.427 E-score. The binding signal in [7] was found to be 0.218 E-score; in assay [8], 0.189 E-score; in [9], 0.225 E-score; in [10], 0.454 E-score; in assay [11], 0.454 E-score.
On to TGCGTAAA, for which the binding signal in [1] came to 0.396 E-score; in assay [2] it was 0.205 E-score; in assay [3], 0.131 E-score; in assay [4], 0.216 E-score; in assay [5] it was 0.386 E-score; in assay [6] it was 0.162 E-score. For the same sequence, the binding signal in assay [7] came out at 0.291 E-score; in assay [8], 0.0652 E-score; in assay [9] it was 0.447 E-score; in [10], 0.26 E-score; in assay [11], 0.244 E-score.
Consider TCACGTAA, for which the binding signal was determined as 0.443 E-score in assay [1]; 0.47 E-score in assay [2]; 0.424 E-score in [3]; 0.324 E-score in assay [4]; 0.445 E-score in [5]; 0.405 E-score in [6]. The binding signal in assay [7] is 0.269 E-score; in [8], 0.209 E-score; in assay [9] it was 0.326 E-score; in assay [10], 0.441 E-score; in assay [11], 0.44 E-score.
Regarding TACGGCAA, the binding signal in assay [1] is 0.409 E-score; in assay [2] it was 0.409 E-score; in assay [3], 0.363 E-score; in assay [4], 0.381 E-score; in assay [5], 0.422 E-score; in assay [6] it was 0.362 E-score. Besides, the binding signal in assay [7] turned out to be 0.212 E-score; in assay [8], 0.192 E-score; in [9], 0.381 E-score; in assay [10] it was 0.417 E-score; in [11], 0.419 E-score.

Values taken from publication PMC4081100, “A DNA-binding-site landscape and regulatory network analysis for NAC transcription factors in Arabidopsis thaliana”.
